# Screening results deposited in PubChem BioAssay by National Center for Advancing Translational Sciences (NCATS).
# ALDH1A1 inh: inhibitors of human aldehyde dehydrogenase 1A1; Purified ALDH1A1, NADH fluorescence, propionaldehyde substrate; Potency, µM (titrated, usually from 75.3 µM), without a hit: at the top dose activity, negative = inhibition, most hits filed as inhibitors; actives 7.3% (n = 220,000); P00352; active = well fitted inhibition curve with a large enough effect, not every such curve was filed as active; inconclusive = small, poorly fitted or top-dose-only effect, or another doubt; inactive = no such curve, though single readings can be large or run the other way;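 note: plate controls were no enzyme wells and a reference inhibitor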
# PLK1 PBD block: inhibitors of human PLK1 polo-box domain binding. AID 720504. P53350. Potency, µM, inactives show max response, negative = inhibition, hits mostly inhibitors. Plk1 PBD binding of FITC phosphopeptide, fluorescence polarization. actives 2.8% (n = 360,000); note: series mostly up to about 57 µM; nearly all actives have a fitted effect of over 65% in size
# Target sequence (P53350 whole entry, looked up, the tested form may be a part): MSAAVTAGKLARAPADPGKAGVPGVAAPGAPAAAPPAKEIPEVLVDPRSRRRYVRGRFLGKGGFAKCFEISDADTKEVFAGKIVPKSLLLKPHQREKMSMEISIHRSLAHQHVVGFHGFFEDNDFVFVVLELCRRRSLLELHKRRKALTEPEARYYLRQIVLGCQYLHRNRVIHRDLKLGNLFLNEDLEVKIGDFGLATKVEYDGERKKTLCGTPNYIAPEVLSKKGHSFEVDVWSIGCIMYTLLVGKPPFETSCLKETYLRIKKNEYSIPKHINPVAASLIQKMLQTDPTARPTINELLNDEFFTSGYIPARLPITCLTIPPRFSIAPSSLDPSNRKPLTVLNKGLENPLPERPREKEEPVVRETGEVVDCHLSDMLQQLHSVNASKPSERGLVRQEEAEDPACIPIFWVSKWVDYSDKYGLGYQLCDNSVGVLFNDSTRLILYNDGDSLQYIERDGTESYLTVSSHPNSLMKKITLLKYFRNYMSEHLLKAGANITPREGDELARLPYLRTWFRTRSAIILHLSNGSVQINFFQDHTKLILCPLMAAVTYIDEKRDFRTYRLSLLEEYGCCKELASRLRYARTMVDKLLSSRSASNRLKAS
# VP16 counter: counter-screen for ROR gamma inhibitors: Gal4-VP16 reporter; Drosophila S2 Gal4-VP16 UAS-luciferase, luminescence, 20 h; Potency, µM (series often up to 53.6 µM), for the others: at the top dose activity, negative = inhibition, most hits filed as inhibitors; actives 3.5% (n = 310,000);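 note: Gal4-VP16 expression switched on by copper sulfate through the metallothionein promoter; nearly all actives have a fitted effect of over 50% in size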
# RORgamma inh: blocks mouse ROR gamma transcriptional activity; Drosophila S2 Gal4-RORgamma UAS-luciferase reporter, 20 h; Potency, µM (titrated, usually from 53.6 µM), for the others: at the highest dose activity change, negative = inhibition, actives largely listed as inhibitors; actives 5.4% (n = 310,000); P51450; note: nearly all actives have a fitted effect of over 60% in size
#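 ROR gamma transcriptional activity was tracked as Gal4-UAS luciferase output in stably transfected Drosophila Schneider cells, with compound added 1 hr before 700 uM copper sulfate induction and a 20 hr ambient-temperature incubation.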
# Sfp PPTase inh: inhibitors of Bacillus subtilis Sfp phosphopantetheinyl transferase; actives 3.5% (n = 310,000); Potency, µM, for inactives: largest response in the series, negative = inhibition, most hits filed as inhibitors; Biochemical Sfp PPTase activity, qHTS; AID 1490; Q9F4F7;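 note: the enzyme is Sfp with the accession as filed and its product quenches rhodamine fluorescence; 0% = enzyme reaction without inhibitor and -100% = no enzyme wells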
#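 Fluorescence-quenching assay: 15 nM Sfp-PPTase preincubated 15 min at room temperature with compound, then 5 uM rhodamine-CoA and 12.5 uM BHQ-2-labelled YbbR peptide added. Fluorescence (ex 525/em 598 nm) read at start and after 30 min; difference gives rate.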
# Starred values were filed as active, the others as inactive; ? = inconclusive; . = not tested or not shown; [ ] = another dose, or the depositor's remark. An excerpt weighted towards active compounds, which were near 12% of everything screened. Unless noted, calls come from the whole dose curve; as a rule, active = well fitted curve in the direction sought with a large enough effect; inconclusive = small, poorly fitted or top-dose-only effect, or another doubt; inactive = no such curve, though single readings can be large; an effect the other way counts as inactive or inconclusive. Unless noted, % is set by controls: 0 for no effect and ±100 for the full control effect; potency is the fitted concentration of half-maximal effect.
SMILES,ALDH1A1 inh,PLK1 PBD block,VP16 counter,RORgamma inh,Sfp PPTase inh
O=[N+]([O-])c1cccc(N/N=C/c2ccc(N3CCOCC3)cc2)c1,.,-15%,21%,35%,0%
COc1cc(C(=S)N2CCCC2)cc(OC)c1O,-99%,21µM*,3%,14%,50µM*
O=C(Nc1nccs1)c1ccc2c(c1)C(=O)N(Cc1cccnc1)C2=O,.,-3%,-7%,?,3%
COc1ccc(NC(=O)COC(=O)Cn2cnc3ccccc32)cc1,.,-8%,.,.,.
C=CCNC(=S)Nc1cc(Cl)ccc1OC,-6%,-7%,?,13µM*,-10%
CCC[n+]1c2ccccc2cc2ccccc21,.,1.1µM*,-25%,-19%,50µM*
CCCNC(=O)OC[C@H]1O[C@@H](CCO/N=C\[C@@H](NS(=O)(=O)c2ccc(C)cc2)[C@H](C)/C=C\CC(=O)OC)C=C[C@@H]1Oc1ccc(OC)cc1,?,.,4%[10 µM],-3%[10 µM],?
CCOC(=O)c1ccc(-n2nc(C)cc2C)cc1,10%,-12%,5%,2%,16%
Cc1ccc(C2=C(Cl)C(=O)C(c3ccc(C)cc3)=C(Cl)C2=O)cc1,-3%[13.5 µM],.,.,.,.
Cc1ccc2c(c1)c1ccc3c(c1n2C)C(=O)C=CC3=O,.,19µM*,11µM*,11µM*,2.5µM*
CCCCCCn1cc(CN2CC(N3CCN(CCO)CC3)CS2(=O)=O)nn1 (stereo unspecified),.,-11%,.,.,.
O=c1c(-c2ccc(F)cc2)nc2cnc(N3CCOCC3)nc2n1CCc1ccccc1,?,.,1%,-12%,1%
Cc1scc(C(=O)N/N=C/c2ccc(Cl)s2)c1C,-2%,-2%,13µM*,14µM*,19%
Cc1cc2c(c(SCC(N)=O)n1)C(=O)OC2,3%,30µM*,-12%,-21%,22%
C=CCOC(=O)C1=C(C)NC(=O)NC1/C=C/c1ccccc1 (stereo unspecified),-1%,0%,0%,-15%,6%
COC(=O)C(CCSC)NC(=O)c1cc2c(n(-c3ccc(C)cc3)c1=O)CCCC2=O (stereo unspecified),7%,-20%,-26%,22%,4%
COc1ccc(OC)c(NC(=S)NCCN2CCOCC2)c1,17%,-5%,-6%,-11%,10%
O=C(Nc1nnc(-c2ccccc2Cl)o1)c1ccco1,0%,2%,5µM*,2.8µM*,-8%
N[C@H](CC(=O)O)C(=O)O,16%,.,-6%,-8%[10 µM],?
CC(C)c1c(O)ccc2c1CC[C@H]1C(C)(C)CCC[C@]21C,.,-18%,.,.,.
Cc1cc(C(=O)N/N=C/c2ccc3c(c2)OCO3)c2ccccc2n1,.,5%,1%,-17%,-9%
CS(=O)(=O)N1N=C(c2ccco2)CC1c1ccc(Cl)cc1Cl (stereo unspecified),?,1%,-6%,-13%,40µM*
Cc1nc2c(sc3nc4c(cc32)COC(C)(C)C4)c(=O)n1CC(=O)NCc1ccco1,?,-19%,-17%,-1%,-17%
O=C(O)c1ccc(NS(=O)(=O)/C=C/c2ccccc2)cc1,-12%,-7%,-4%,0%,3%
COC(=O)[C@@H](Cc1c[nH]c2ccccc12)NC(=O)c1ccc2c(c1)OCO2,.,2%,?,8.9µM*,3%
SMILES,ALDH1A1 inh,PLK1 PBD block,VP16 counter,RORgamma inh,Sfp PPTase inh
CN(C)S(=O)(=O)c1ccc(NC(=S)NC(=O)c2ccc(Br)o2)cc1,13µM*,.,?,11µM*,56µM*
Cc1ccc(CN(C(=O)c2ccc([N+](=O)[O-])cc2)C2CCS(=O)(=O)C2)o1 (stereo unspecified),.,3.8µM*,-5%,0%,10%
Cc1cc(=O)[nH]c(N/N=C/c2sccc2C)n1,3%,-5%,-22%,-43%,13µM*
CCN(CC)c1ccc(S(=O)(=O)N2CCOCC2)cc1NC(=O)COC(=O)C1=COCCO1,.,2%,.,.,.
CCC(=O)Nc1cc(=O)[nH]c2nc(-c3ccc(Cl)cc3)nn12,.,21µM*,11%,17%,25%
COc1ccc(OC)c2c1C(=O)c1ccccc1C2=O,7.9µM*,11µM*,-4%,6%,40µM*
CCOC(=O)N1CCN(C(=O)C[C@@H]2C[C@@]3(C(=O)OC)CC(C)(C)CC=C3N(Cc3ccccc3)C2=O)CC1,.,-6%,.,.,.
COc1ccc(-c2n[nH]c(=S)n2-c2cc(OC)ccc2OC)cc1,.,-2%,-13%,10µM*,79µM*
CNC(=O)NC(=S)NC(=O)c1ccc(OC)cc1,18%,1%,-27%,11µM*,-22%
COc1cccc2c1OC(=O)CC2c1ccc(C)cc1 (stereo unspecified),-4%[120 µM],.,3%[96.6 µM],40%[96.6 µM],-10%
COc1ccc(C=C2C=C(C(C)(C)C)C(=O)C(C(C)(C)C)=C2)cc1OC,.,30µM*,4.5µM*,7.1µM*,-22%
COc1cc(CNc2nccn3ccnc23)cc(OC)c1,.,1%,.,.,.
Cc1cc(C)nc(Nc2cccc3ccccc23)n1,.,-9%,.,.,-3%
CCN(CC)S(=O)(=O)c1ccc(N2CCOCC2)c(NS(=O)(=O)c2ccc(OC)cc2)c1,.,?,3%,-2%,14%
Cc1cc(C)c2[nH]c(=O)c(C(c3nnnn3CC3CCCO3)N3CCCC(C)C3)cc2c1 (stereo unspecified),?,-4%,1%,19%,22µM*
CCOC(=O)c1c(NC(=O)c2nn(CC)cc2Br)sc2c1CCCCC2,?,-17%,-13%,-17%,20µM*
CN1CCN(C(=O)c2ccc(-n3c(=O)c(=O)[nH]c4ccccc43)cc2)CC1,-13%,.,.,.,.
Cc1ccc(-n2nc(C)c3c2OC(N)=C(C#N)C3c2ccoc2)cc1 (stereo unspecified),0.89µM*,-11%,11%,-9%,?
Cc1ccc(C(=O)NC(=S)NCC(=O)c2ccccc2)cc1,?,-2%,?,?,-9%
Cc1ccc2nc(C(C)(C)C)c(Cc3cccc(F)c3)n2c1,.,-2%,.,.,.
COc1ccc(NC(=O)C2(C)CCN2C)cc1OC (stereo unspecified),.,1%,.,.,.
COc1ccc(OC)c(-n2c(-c3ccc(C)cc3)n[nH]c2=S)c1,18µM*,-21%,?,4µM*,1%
COC/C=C/C1=CC2=CC(=O)C(C)(OC(=O)c3cnc4ccccc4n3)C(=O)C2=CN1Cc1ccc2c(c1)OCO2 (stereo unspecified),?,.,.,.,11%
